Screening results: PubChem, National Center for Advancing Translational Sciences (NCATS)
AmpC detergent – qHTS Inhibitors of AmpC Beta-Lactamase (assay with detergent). hit rate 0.041% among 370,000. Potency, µM (series often up to 114 µM), hits mostly inhibitors. P00811. AmpC hydrolysis of nitrocefin, absorbance 480 nm, 0.01% Triton; note: nearly all actives have a fitted effect of over 25% in size
Target sequence (P00811 whole entry, looked up): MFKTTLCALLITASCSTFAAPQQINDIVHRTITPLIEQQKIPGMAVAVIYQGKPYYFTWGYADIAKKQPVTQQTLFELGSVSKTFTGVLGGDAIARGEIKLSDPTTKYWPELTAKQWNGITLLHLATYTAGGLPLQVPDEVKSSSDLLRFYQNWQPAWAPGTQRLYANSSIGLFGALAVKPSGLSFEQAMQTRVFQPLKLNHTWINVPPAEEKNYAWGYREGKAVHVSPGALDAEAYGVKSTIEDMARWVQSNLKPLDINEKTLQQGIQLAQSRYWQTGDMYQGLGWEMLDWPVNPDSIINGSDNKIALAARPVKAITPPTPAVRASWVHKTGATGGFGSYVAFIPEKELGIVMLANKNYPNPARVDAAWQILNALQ
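AmpC (5.3 nM in the dispensed reagent) in 20 mM phosphate pH 7.0 with 0.01% (detergent screen) or 0.0001% Triton X-100 was preincubated with compounds for 15 min at room temperature. Nitrocefin was then added from an 800 uM solution, and hydrolysis was followed at 480 nm.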
AmpC no deterg – qHTS Inhibitors of AmpC Beta-Lactamase (assay without detergent) | Potency, µM (highest dose often 57.1 µM), most hits filed as inhibitors | hit rate 0.52% among 330,000 | P00811 | AmpC nitrocefin hydrolysis, absorbance 480 nm, 0.0001% Triton; note: nearly all actives have a fitted effect of over 20% in size
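20 mM phosphate pH 7.0 + 0.01% (detergent screen) or 0.0001% Triton X-100; 5.3 nM AmpC reagent; cpd preinc 15 min RT; nitrocefin (800 uM stock) to start; A480 q20 s × 4 min; Activity was normalised to no-enzyme and no-compound control wells.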
NS1 function inh – qHTS Assay for Inhibitors of Influenza NS1 Protein Function | AID 2326, 2010 | Potency, µM (series often up to 46.1 µM) | hit rate 0.4% among 270,000; calls by dose curve; note: actives are rising curves; nearly all actives have a fitted effect of over 50% in size
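S. cerevisiae expressing influenza A NS1, grown in glucose, washed, then diluted 1:100 into pH 6.0 -URA galactose medium with 23 nl compound. Growth recovery read as OD600; NS1-free strain serves as control.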
Shiga toxin inh – A qHTS for Small Molecule Inhibitors of Shiga Toxin | Vero cells, Shiga toxin protein synthesis inhibition reporter | AID 2315, 2010 | inhibition, % at 38.7 µM | hit rate 9.2% among 290,000; in the data active = inhibition mostly above about 28%, no sharp cut-off; inactive = mostly below about 43%
CHX counter – Cycloheximide Counterscreen for Small Molecule Inhibitors of Shiga Toxin. cell reporter, cycloheximide protein synthesis inhibition counterscreen. hit rate 12% among 300,000. max response, %; in the data active = max response mostly above about 13%, no sharp cut-off; inactive = mostly below about 14%; note: read at 38.3 µM for the half of the compounds with a filed dose
Each line names hits and unclear results; the compound was inactive in the other large screens. The entries come from a sample that favours hits as a whole. Unless noted, calls come from the whole dose curve; as a rule, active = well fitted curve in the direction sought with a large enough effect; inconclusive = small, poorly fitted or top-dose-only effect, or another doubt; inactive = no such curve, though single readings can be large; an effect the other way counts as inactive or inconclusive.

CCC12CN3CC(CC)(CN(C1)C3c1ccc(OCc3ccccc3)cc1)C2=O (stereo not drawn)	none (no result: AmpC no deterg, NS1 function inh, Shiga toxin inh, CHX counter)
CCCCOc1ccc(C2(C)CC(=O)NC2=O)cc1 (stereo not drawn)	NS1 function inh inconclusive, CHX counter 21.5
O=c1[nH]c2ccc(NCc3ccccc3F)cc2[nH]1	none (no result: AmpC no deterg, NS1 function inh, Shiga toxin inh, CHX counter)
O=C(Nc1ccccc1)c1c(F)cccc1F	NS1 function inh inconclusive
Clc1ccc(Cn2c(-c3cccnc3Cl)nc3ccccc32)c(Cl)c1	AmpC detergent inconclusive
C=CCn1c(SCC(=O)Nc2cccnc2Cl)nnc1-c1ccc(C(C)(C)C)cc1	CHX counter 13.0
Cc1ccc(/C=C/C(=O)c2cc(Br)ccc2OC(=O)c2ccco2)cc1	Shiga toxin inh 48.8, CHX counter 23.7
CC1CCCN(S(=O)(=O)c2ccc(NC(=O)C3CC(=O)N(c4ccccc4)C3)cc2)C1 (stereo not drawn)	none
O=C(NCCNC(=O)c1ccc([N+](=O)[O-])cc1)c1ccncc1	none (no result: NS1 function inh)
O=C1C(Cl)=C(N2CCOCC2)C(=O)N1CCc1ccccc1	Shiga toxin inh 133, CHX counter 47
O=C(COC(=O)c1ccccc1Nc1ccc(SC(F)F)cc1)NCc1ccco1	Shiga toxin inh 63, CHX counter 33
CC(OC(=O)COc1ccc(Nc2ccccc2)cc1)C(=O)N(C)c1ccccc1 (stereo not drawn)	AmpC no deterg 39.8µM (no result: NS1 function inh, Shiga toxin inh, CHX counter)
Cc1ccc(C)c(NC(=O)N2CCc3ccccc3C2)c1	Shiga toxin inh 78, CHX counter 42
COc1ccc(OC)c(C2Nc3ccccc3NC3=C2C(=O)CC(C)(C)C3)c1 (stereo not drawn)	CHX counter 19
CCOC(=O)N/N=C/c1cn(CCCOc2ccc(C)cc2)c2ccccc12	Shiga toxin inh 42, CHX counter 64
CC(C)CC1NC(=O)c2ccccc2-n2c1nc1ccc(Cl)cc1c2=O (stereo not drawn)	none (no result: AmpC detergent, NS1 function inh, Shiga toxin inh, CHX counter)
O=C(CSc1nnc(Cc2ccccc2)n1Cc1ccccc1)NCc1ccco1	Shiga toxin inh 23.4
O=C(Nc1ccccc1Br)N1CCC(CN2CCCC2)CC1	none (no result: AmpC no deterg, NS1 function inh, Shiga toxin inh, CHX counter)
O=C(Nc1ccc2c(c1)OCCO2)C1CC1c1ccccc1 (stereo not drawn)	AmpC no deterg inconclusive, Shiga toxin inh 94, CHX counter 65
O=C(Cn1ncc(N2CCCC2)c(Cl)c1=O)c1ccc(Cl)cc1	Shiga toxin inh 90, CHX counter 38
CC1(C)CC(=O)C2=C(C1)Nc1ccccc1NC2c1ccccn1 (stereo not drawn)	none
O=C(Nc1ccc(Cl)cc1Cl)C1=Cc2ccccc2OC1	Shiga toxin inh 68, CHX counter 54
COc1ccccc1NC(=O)C1CCN(S(=O)(=O)c2ccc3c(c2)oc(=O)n3C)CC1	none (no result: AmpC no deterg, NS1 function inh, Shiga toxin inh, CHX counter)
Cc1ccc(Cn2c(C(=O)O)c(CNC3CCCCCC3)c3ccc(C)cc32)cc1	none (no result: AmpC no deterg, NS1 function inh, Shiga toxin inh, CHX counter)
CC1=CC(C)C2(COC(=O)Nc3ccccc3)COC(C)C1C2C (stereo not drawn)	CHX counter 13
CCOCCCNC(=O)c1ccc(OC)cc1	AmpC detergent inconclusive, CHX counter 21
c1ccc(COc2ccc(CNn3cnnc3)cc2)cc1	Shiga toxin inh 65, CHX counter 26
Cc1ccccc1/C=C/C12NC(=O)CN1c1ccccc1C2(C)C (stereo not drawn)	CHX counter 24
Cc1ccc2c(CC(=O)Nc3cccc(S(=O)(=O)N4CCOCC4)c3)coc2c1	none (no result: NS1 function inh)
O=S(O)CO	none (no result: AmpC detergent, AmpC no deterg, NS1 function inh)
CC(=O)Nc1cccc(-c2csc(NCc3ccccc3)n2)c1	CHX counter 11
Clc1ccc(CSc2cc3c(nn2)-c2ccccc2CC3)cc1	CHX counter 15
COc1ccc(C2CC(c3cccs3)=Nc3ccccc3S2)cc1 (stereo not drawn)	NS1 function inh inconclusive, Shiga toxin inh 83, CHX counter 61
CCCOC(=O)Nc1ccc(S(=O)(=O)Nc2ncccn2)cc1	none
Cc1nc(C(C)NC(=O)CCc2nnc(-c3ccsc3)o2)cs1 (stereo not drawn)	none
CC1(C)CC(NC(=O)COc2ccc(Br)cc2Cl)CC(C)(C)N1	none
CC1CCCN(C(=O)CCc2nnc(-c3ccc4c(c3)OCO4)o2)C1 (stereo not drawn)	Shiga toxin inh 101, CHX counter 37
O=C(NCc1ccc(F)cc1)c1cc2c(=O)n3ccccc3nc2s1	none (no result: AmpC no deterg, NS1 function inh, Shiga toxin inh, CHX counter)
N/C(=N\OC(=O)CC1CCCCC1)c1cccc(Br)c1	Shiga toxin inh 55.3, CHX counter 44.4
CCc1c(C)nc2ncnn2c1Nc1ccc(C(C)=O)cc1	Shiga toxin inh 108.8, CHX counter 45.9
Cc1ccccc1N1CCN(C(=O)CCN2C(=O)c3ccccc3C2=O)CC1	Shiga toxin inh 49, CHX counter 23
COc1cc(C2/C(=C(/O)c3ccccc3)C(=O)C(=O)N2c2ccccn2)ccc1O (stereo not drawn)	none
Cc1cc(=O)oc2cc(Nc3ccccc3)ccc12	Shiga toxin inh 54.8, CHX counter 59.9
O=C(CSc1nc2c([nH]c3ccccc32)c(=O)n1-c1ccc(F)cc1)N1CCc2ccccc21	none (no result: AmpC no deterg, NS1 function inh, Shiga toxin inh, CHX counter)
Cc1nn(-c2cc(C(F)(F)F)ccc2Cl)c2nc(C(Cl)(Cl)Cl)[nH]c(=O)c12	none
O=C(O)c1cc(-c2ccc(/C=N/Nc3ccc(Cl)cc3)o2)ccc1Cl	none
O=C(CSc1nnnn1C1CCCC1)Nc1ccccc1F	Shiga toxin inh 31, CHX counter 13
O=C(CSc1nnnn1C1CCCC1)Nc1ccccc1N1CCOCC1	none
CC1=C(/C=C/C(C)=C/C=C/C(C)=C\C(=O)O)C(C)(C)CCC1	none (no result: AmpC detergent, AmpC no deterg, Shiga toxin inh, CHX counter)
Cc1ccc2c(=O)c(C(=O)NCc3cccs3)c[nH]c2c1	Shiga toxin inh 51, CHX counter 23
COc1ccc2c(c1)c(/C=N/Nc1ccc(C(=O)O)cc1)c(C)n2C	Shiga toxin inh 70, CHX counter 43
CCOc1ccc(-c2cc3c(=O)n(CC(=O)Nc4c(C)cccc4C)ccn3n2)cc1	none (no result: AmpC no deterg, NS1 function inh, Shiga toxin inh, CHX counter)
CCN(CC)S(=O)(=O)c1ccc(OC)c(NC(=O)c2ccc([N+](=O)[O-])cc2)c1	none (no result: NS1 function inh)
COc1ccc2cc(C(=O)NCc3ccc4c(c3)CCN4C(=O)c3ccccc3)[nH]c2c1	none (no result: AmpC no deterg, NS1 function inh, Shiga toxin inh, CHX counter)
Cc1ccc(NS(=O)(=O)c2ccc(OCC(=O)NCc3cccnc3)cc2)cc1	none
Cc1ccc(OCCN2C(=O)c3ccccc3C2=O)c(C)c1	none
COc1ccc(CC(=O)Oc2ccc(Br)cc2F)cc1S(=O)(=O)N1CCOCC1	none (no result: NS1 function inh, Shiga toxin inh, CHX counter)
CCOC(=O)C1=C(Cn2cnc3ccccc32)NC(=O)NC1c1ccc(OC)cc1 (stereo not drawn)	none
Cc1ccc(CN2C(=O)C3CCCN3c3ccc(S(=O)(=O)N4CCOCC4)cc32)cc1 (stereo not drawn)	AmpC detergent inconclusive
CCOc1ccccc1OCCCOc1ccc(C)cc1Br	AmpC detergent inconclusive, Shiga toxin inh 70, CHX counter 41
O=C(CCl)N=c1sccn1Cc1ccc(Cl)cc1Cl	CHX counter 28.0 (no result: NS1 function inh)
O=C(COC(=O)c1cccnc1SC(F)F)NC1CC1	none (no result: NS1 function inh, Shiga toxin inh, CHX counter)
CC(=O)c1sc(Nc2nc3cc4c(cc3s2)OCO4)nc1C	Shiga toxin inh 74
Cn1ccs/c1=N\C(=O)Nc1cccc(C(F)(F)F)c1	Shiga toxin inh 69.4, CHX counter 28.2
COc1ccc2c(/C=N/Nc3ccc(C(=O)O)cc3)c[nH]c2c1	Shiga toxin inh 133, CHX counter 47
O=C(CCn1c(=O)c2ccccc2n(CC(=O)Nc2ccc(F)cc2)c1=O)NCCc1ccccc1	none (no result: AmpC no deterg, NS1 function inh, Shiga toxin inh, CHX counter)
Cn1ccnc1SCC(=O)Nc1ccc([N+](=O)[O-])cn1	none
